According to the supplement of paper PMC11732987, “Enantioselective OTUD7B fragment discovery through chemoproteomics screening and high-throughput optimisation” (Communications Chemistry, 2025):

Key:
Experiment in all cases: log2 ratio of Biotin-Ahx-Ub-VS probe labelling (fragment/DMSO); higher = less target engagement (more negative = stronger competition), active = hit call of the paper (q ≤ 0.05, log2 ratio ≤ -1)
Details in all cases: compound concentration: 200 uM; treatment time: 3 h
USP34 = USP34 (UniProt Q70CQ2)
USP34, sequence (Q70CQ2 whole entry, the tested form may be a part): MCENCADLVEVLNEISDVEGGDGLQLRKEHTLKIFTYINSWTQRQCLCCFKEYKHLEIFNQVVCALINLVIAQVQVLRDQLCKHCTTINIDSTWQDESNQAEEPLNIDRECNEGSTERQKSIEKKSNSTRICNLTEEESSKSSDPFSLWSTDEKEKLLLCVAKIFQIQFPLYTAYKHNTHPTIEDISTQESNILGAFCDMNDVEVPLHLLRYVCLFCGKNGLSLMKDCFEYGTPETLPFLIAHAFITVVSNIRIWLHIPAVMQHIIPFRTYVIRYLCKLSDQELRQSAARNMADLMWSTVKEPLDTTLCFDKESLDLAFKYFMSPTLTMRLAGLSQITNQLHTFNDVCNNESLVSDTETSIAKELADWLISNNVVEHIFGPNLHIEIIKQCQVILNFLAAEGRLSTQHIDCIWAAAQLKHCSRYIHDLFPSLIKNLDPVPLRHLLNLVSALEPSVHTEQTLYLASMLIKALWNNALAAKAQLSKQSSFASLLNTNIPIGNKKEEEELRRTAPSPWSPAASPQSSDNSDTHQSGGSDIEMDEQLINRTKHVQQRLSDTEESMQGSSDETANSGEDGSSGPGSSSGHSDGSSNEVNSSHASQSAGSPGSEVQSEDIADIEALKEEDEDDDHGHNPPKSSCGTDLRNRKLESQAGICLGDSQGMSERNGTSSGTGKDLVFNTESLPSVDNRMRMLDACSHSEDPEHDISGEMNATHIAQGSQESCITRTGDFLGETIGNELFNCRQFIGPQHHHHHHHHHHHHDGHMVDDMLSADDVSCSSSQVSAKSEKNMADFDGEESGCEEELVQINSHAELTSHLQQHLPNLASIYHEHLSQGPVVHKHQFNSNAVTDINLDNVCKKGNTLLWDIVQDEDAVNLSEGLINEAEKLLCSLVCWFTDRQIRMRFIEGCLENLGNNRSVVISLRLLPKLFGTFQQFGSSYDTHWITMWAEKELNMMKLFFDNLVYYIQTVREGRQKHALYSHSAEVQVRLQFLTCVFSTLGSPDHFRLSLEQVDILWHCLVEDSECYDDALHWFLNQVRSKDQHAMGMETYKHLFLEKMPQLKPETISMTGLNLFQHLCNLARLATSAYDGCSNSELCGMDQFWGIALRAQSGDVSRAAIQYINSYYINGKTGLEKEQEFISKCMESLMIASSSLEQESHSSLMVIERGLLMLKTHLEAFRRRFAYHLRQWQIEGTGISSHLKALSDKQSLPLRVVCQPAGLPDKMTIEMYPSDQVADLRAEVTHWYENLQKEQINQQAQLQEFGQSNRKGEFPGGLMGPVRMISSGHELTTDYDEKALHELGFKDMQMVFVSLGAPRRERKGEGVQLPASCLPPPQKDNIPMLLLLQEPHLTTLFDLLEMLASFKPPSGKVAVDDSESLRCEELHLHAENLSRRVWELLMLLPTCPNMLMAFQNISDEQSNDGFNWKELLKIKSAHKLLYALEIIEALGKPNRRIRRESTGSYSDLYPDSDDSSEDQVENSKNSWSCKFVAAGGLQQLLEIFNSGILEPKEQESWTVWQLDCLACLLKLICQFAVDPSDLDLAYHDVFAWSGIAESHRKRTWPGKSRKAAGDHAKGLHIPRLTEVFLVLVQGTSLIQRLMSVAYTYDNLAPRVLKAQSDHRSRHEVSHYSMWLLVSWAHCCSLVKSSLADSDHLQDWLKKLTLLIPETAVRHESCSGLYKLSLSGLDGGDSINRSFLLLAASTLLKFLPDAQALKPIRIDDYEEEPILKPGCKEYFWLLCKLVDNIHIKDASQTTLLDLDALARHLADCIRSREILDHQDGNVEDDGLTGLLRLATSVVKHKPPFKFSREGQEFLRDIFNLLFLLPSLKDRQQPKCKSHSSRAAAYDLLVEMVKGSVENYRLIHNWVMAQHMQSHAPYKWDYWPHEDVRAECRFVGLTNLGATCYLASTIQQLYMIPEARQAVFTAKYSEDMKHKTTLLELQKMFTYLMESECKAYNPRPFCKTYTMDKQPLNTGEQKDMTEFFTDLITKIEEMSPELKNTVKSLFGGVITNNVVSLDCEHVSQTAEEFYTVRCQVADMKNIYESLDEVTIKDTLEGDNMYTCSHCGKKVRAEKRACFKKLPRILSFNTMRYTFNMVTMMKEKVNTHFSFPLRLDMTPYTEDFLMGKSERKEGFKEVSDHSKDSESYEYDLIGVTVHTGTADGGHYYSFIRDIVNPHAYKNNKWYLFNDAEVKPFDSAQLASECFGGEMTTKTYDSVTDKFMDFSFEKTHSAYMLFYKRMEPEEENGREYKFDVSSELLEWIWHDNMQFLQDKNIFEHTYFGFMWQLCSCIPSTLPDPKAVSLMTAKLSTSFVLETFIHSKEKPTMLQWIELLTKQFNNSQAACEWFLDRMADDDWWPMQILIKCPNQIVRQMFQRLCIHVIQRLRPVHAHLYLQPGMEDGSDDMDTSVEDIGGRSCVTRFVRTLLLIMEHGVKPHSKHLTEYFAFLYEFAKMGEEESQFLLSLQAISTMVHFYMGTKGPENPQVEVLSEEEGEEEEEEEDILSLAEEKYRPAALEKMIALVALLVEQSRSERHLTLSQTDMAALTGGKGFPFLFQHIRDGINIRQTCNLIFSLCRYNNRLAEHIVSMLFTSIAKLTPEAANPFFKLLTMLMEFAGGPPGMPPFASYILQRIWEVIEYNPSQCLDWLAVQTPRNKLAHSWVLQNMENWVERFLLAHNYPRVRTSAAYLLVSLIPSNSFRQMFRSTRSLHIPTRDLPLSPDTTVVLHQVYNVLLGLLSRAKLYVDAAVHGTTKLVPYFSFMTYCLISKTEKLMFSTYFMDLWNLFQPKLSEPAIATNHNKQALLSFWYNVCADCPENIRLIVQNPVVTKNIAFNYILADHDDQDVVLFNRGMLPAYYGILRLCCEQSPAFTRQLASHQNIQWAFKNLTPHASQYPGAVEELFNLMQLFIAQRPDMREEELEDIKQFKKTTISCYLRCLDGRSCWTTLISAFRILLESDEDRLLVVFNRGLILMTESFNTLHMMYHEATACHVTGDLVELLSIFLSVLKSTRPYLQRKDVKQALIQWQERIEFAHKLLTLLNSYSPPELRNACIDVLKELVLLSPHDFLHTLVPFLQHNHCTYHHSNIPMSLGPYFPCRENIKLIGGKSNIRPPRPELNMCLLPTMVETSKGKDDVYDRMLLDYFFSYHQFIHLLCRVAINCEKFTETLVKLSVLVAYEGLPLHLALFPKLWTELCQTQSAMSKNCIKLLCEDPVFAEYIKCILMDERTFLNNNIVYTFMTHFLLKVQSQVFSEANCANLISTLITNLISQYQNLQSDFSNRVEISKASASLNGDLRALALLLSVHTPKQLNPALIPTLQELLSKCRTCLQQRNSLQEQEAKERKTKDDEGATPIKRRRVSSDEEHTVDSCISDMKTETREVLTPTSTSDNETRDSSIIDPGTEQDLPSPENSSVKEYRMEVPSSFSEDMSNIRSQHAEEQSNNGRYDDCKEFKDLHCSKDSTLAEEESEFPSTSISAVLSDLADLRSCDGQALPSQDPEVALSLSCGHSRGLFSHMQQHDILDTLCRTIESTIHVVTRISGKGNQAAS
Method in brief: (§1)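 Triplicate samples of HEK293T lysate, 495 µg each, received fragment at 200 µM or vehicle for 3 h, followed by Biotin-Ahx-Ub-VS (0.5 µM final) for 1 h. After NeutrAvidin enrichment of labelled DUBs and LysC/trypsin digestion, peptides were run by diaPASEF LC-MS/MS. The values are average log2 fragment/vehicle ratios from global-median-normalised Spectronaut label-free quantities, tested by unpaired t-test on proteins having ≥2 unique peptides.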

USP36 = target: T1, USP36 (UniProt Q9P275)
T1 sequence (whole entry): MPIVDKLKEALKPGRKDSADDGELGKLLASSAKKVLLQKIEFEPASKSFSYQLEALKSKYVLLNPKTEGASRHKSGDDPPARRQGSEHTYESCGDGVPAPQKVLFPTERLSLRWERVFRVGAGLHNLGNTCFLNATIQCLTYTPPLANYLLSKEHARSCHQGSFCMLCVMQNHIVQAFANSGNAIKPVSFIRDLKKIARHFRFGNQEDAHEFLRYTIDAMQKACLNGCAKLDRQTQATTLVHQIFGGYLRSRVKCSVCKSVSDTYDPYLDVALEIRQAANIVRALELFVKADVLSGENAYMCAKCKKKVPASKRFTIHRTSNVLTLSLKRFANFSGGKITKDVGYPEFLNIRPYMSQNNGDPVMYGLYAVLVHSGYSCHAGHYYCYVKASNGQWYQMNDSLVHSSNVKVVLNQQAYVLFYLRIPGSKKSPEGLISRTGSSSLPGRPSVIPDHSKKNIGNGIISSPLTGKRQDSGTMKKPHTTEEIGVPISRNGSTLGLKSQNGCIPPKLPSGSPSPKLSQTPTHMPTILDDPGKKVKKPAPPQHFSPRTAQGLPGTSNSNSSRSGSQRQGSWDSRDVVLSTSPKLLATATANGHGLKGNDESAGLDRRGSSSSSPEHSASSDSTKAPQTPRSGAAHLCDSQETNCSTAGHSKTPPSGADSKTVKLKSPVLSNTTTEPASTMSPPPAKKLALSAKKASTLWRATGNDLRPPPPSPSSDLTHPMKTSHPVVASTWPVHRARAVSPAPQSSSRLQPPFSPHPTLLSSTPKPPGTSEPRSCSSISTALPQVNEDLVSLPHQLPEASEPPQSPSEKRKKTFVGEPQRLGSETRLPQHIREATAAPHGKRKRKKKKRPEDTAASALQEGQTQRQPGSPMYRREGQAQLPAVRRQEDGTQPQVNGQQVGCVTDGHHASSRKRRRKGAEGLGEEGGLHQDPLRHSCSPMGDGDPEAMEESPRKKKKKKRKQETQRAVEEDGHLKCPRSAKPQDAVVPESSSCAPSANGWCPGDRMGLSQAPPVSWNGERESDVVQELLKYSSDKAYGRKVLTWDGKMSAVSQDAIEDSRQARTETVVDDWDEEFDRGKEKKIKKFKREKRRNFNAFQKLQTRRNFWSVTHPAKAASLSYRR
Method in brief: as §1

USP38 = target: T2, USP38 (UniProt Q8NB14)
T2 sequence (whole entry): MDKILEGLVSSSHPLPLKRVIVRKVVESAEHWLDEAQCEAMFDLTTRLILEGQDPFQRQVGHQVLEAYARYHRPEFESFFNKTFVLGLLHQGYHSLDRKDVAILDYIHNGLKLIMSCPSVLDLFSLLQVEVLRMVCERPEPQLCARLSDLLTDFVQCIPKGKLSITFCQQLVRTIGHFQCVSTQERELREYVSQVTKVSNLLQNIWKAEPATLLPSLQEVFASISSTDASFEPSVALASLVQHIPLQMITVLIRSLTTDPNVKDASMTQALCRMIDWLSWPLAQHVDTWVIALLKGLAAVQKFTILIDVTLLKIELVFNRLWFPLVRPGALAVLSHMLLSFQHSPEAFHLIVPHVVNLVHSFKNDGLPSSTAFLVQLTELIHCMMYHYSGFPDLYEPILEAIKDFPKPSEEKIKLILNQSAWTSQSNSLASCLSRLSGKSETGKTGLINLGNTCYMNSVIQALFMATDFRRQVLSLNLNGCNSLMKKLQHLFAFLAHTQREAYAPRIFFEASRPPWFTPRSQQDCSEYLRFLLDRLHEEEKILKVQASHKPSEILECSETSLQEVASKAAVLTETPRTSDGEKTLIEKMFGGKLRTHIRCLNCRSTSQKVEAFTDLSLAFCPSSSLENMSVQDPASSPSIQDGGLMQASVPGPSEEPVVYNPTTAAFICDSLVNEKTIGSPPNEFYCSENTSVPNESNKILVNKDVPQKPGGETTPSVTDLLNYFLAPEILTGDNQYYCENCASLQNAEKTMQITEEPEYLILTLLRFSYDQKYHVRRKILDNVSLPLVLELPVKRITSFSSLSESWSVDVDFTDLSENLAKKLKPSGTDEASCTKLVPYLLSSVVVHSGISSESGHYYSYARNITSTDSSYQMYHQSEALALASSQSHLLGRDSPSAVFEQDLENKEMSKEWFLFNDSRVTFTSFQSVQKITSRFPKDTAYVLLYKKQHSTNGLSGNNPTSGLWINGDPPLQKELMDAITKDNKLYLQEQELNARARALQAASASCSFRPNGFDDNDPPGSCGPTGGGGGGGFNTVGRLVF
Method in brief: as §1

USP39 = target: T3, USP39 (UniProt Q53GS9)
T3 sequence (whole entry): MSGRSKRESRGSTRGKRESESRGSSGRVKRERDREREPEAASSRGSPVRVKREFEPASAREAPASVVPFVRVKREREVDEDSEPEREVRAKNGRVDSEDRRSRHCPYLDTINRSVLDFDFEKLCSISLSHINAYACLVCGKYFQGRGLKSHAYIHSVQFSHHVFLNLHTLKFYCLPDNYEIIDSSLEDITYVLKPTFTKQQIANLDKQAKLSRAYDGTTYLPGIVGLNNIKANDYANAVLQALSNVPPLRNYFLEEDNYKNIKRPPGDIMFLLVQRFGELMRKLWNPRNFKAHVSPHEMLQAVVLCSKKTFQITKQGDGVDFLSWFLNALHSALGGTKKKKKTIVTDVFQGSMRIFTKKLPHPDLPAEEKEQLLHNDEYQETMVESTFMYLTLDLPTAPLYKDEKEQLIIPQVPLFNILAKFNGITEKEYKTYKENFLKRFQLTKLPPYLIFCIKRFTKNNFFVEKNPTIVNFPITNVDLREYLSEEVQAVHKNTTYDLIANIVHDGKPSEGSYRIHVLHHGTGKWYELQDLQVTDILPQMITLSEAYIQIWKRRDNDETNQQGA
Method in brief: as §1

USP4 = target: T4, USP4 (UniProt Q13107)
T4 sequence (whole entry): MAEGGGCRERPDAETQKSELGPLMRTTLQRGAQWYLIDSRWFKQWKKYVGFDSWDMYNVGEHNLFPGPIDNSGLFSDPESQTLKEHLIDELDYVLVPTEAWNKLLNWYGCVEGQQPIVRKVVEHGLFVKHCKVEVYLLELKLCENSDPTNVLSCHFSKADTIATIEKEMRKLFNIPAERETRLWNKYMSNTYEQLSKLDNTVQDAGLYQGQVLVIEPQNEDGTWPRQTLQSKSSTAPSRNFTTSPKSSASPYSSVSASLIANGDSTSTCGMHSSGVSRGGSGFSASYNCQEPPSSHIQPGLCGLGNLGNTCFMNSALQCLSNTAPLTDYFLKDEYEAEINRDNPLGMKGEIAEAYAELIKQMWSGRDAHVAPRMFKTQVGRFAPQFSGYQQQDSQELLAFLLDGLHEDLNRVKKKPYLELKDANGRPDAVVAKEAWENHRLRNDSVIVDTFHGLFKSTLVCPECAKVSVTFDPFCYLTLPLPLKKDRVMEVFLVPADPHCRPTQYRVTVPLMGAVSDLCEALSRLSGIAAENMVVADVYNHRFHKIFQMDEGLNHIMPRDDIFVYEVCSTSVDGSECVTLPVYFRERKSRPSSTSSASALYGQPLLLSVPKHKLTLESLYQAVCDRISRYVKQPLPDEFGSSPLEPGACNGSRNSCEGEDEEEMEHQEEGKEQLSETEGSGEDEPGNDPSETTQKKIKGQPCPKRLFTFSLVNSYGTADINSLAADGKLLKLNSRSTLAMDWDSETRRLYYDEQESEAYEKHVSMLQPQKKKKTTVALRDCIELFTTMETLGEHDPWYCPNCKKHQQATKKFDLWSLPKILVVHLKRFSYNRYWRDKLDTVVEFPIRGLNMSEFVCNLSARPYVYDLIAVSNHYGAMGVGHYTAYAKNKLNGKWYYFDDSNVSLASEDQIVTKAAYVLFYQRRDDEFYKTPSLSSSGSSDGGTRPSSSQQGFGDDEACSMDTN
Method in brief: as §1

Measured: log2 ratio of Biotin-Ahx-Ub-VS probe labelling

Cc1cccc(N2CCC(NC(=O)CCl)C2=O)c1 (stereo not given)
inactive: USP34 0.0479 | USP36 -0.0247 | USP38 -0.169 | USP39 -0.32 | USP4 -0.134
